# From PubChem BioAssay (NCATS)
# Results filed as inconclusive are left out. Where a call stands in place of a potency, no number is given. Active and inactive are the calls of the source. Calls follow the shape of the dose curve; as a rule, active = well fitted inhibition curve with a large enough effect; inconclusive = small, poorly fitted or top-dose-only effect; inactive = flat fitted curve, though single readings scatter.
# Experiments:
# Test in all cases: qHTS profiling for inhibitors of Plasmodium falciparum proliferation (AID 504749); also: nearly all actives have a fitted effect of over 60% in size
# Conditions in all cases: P. falciparum in erythrocytes, SYBR Green DNA, 72 h; series mostly up to 28.7 µM
# 7G8 = system: 7G8
# How it was run: (§1)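 Quantitative HTS: compounds pinned into medium, infected erythrocytes added (0.3% parasitemia, 2.5% hematocrit), 72 h culture at 37 C under 5% CO2. Saponin/Triton lysis with SYBR Green I, overnight RT, then fluorescence read.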
# AA1029 = system: AA1029
# How it was run: as §1
# AS120 = system: AS120
# How it was run: as §1
# ATS189 = system: ATS189
# How it was run: as §1
# ATS95 = system: ATS95
# How it was run: as §1
# C2A = system: C2A
# How it was run: as §1
# CP185 = system: CP185
# How it was run: as §1
# CP191 = system: CP191
# How it was run: as §1
# CP192 = system: CP192
# How it was run: as §1
# CP194 = system: CP194
# How it was run: as §1
# CP201 = system: CP201
# How it was run: as §1
# CP203 = system: CP203
# How it was run: as §1
# CP211 = system: CP211
# How it was run: as §1
# CP215 = system: CP215
# How it was run: as §1
# CP217 = system: CP217
# How it was run: as §1
# CP237 = system: CP237
# How it was run: as §1
# CP238 = system: CP238
# How it was run: as §1
# CP247 = system: CP247
# How it was run: as §1
# CP250 = system: CP250
# How it was run: as §1
# CP252 = system: CP252
# How it was run: as §1
# Potency is read from the fitted curve at half-maximal effect.
Compound,Potency (7G8),Potency (AA1029),Potency (AS120),Potency (ATS189),Potency (ATS95),Potency (C2A),Potency (CP185),Potency (CP191),Potency (CP192),Potency (CP194),Potency (CP201),Potency (CP203),Potency (CP211),Potency (CP215),Potency (CP217),Potency (CP237),Potency (CP238),Potency (CP247),Potency (CP250),Potency (CP252)
COc1ccc(/C=C/C(=O)c2ccc(OC)cc2OC)cc1,5.01 µM (active),6.31 µM (active),8.91 µM (active),5.62 µM (active),11.2 µM (active),11.2 µM (active),8.91 µM (active),3.16 µM (active),13.5 µM (active),12 µM (active),8.49 µM (active),13.5 µM (active),6.75 µM (active),6.75 µM (active),5.01 µM (active),11.2 µM (active),11.2 µM (active),4.47 µM (active),5.62 µM (active),5.01 µM (active)
CC1(C)CCC(NC(=O)[C@@H](N)CCC(=O)O)CC1,inactive,inactive,inactive,inactive,inactive,inactive,inactive,inactive,inactive,inactive,inactive,inactive,inactive,inactive,inactive,inactive,inactive,inactive,inactive,inactive
CCCCC(CC)CN=C(N)NC(N)=NCCCCCCN=C(N)NC(N)=NCC(CC)CCCC (stereo not drawn),0.316 µM (active),1.41 µM (active),0.891 µM (active),3.16 µM (active),1.41 µM (active),2.24 µM (active),1.41 µM (active),1 µM (active),3.79 µM (active),1.51 µM (active),1.69 µM (active),,1.51 µM (active),1.69 µM (active),3.16 µM (active),1.26 µM (active),1 µM (active),1.12 µM (active),0.891 µM (active),1.26 µM (active)
COC1=CC(=O)C[C@@H](C)[C@]12Oc1c(Cl)c(OC)cc(OC)c1C2=O,inactive,inactive,inactive,inactive,inactive,inactive,inactive,inactive,inactive,inactive,inactive,inactive,inactive,inactive,inactive,inactive,inactive,inactive,inactive,inactive
CCN(CC)C(=O)/C(C#N)=C/c1cc(O)c(O)c([N+](=O)[O-])c1,14.1 µM (active),inactive,inactive,inactive,inactive,inactive,inactive,inactive,inactive,inactive,inactive,inactive,inactive,inactive,,,inactive,,inactive,inactive
CC(=O)OCC(=O)NCCCOc1cccc(CN2CCCCC2)c1,inactive,inactive,inactive,inactive,inactive,inactive,inactive,inactive,inactive,inactive,inactive,inactive,,inactive,inactive,inactive,inactive,inactive,inactive,inactive
Cc1ccnc(NS(=O)(=O)c2ccc(N)cc2)n1,inactive,inactive,inactive,inactive,inactive,inactive,inactive,inactive,inactive,inactive,inactive,inactive,inactive,,inactive,inactive,inactive,inactive,inactive,inactive
COC(=O)[C@@H]1CC2=CC(=O)CC[C@]2(C)[C@@]23O[C@@H]2C[C@@]2(C)[C@@H](CC[C@@]24CCC(=O)O4)[C@H]13,inactive,inactive,inactive,inactive,inactive,inactive,inactive,inactive,inactive,inactive,inactive,,inactive,inactive,inactive,inactive,inactive,inactive,inactive,inactive
COc1cc(OC)cc(OC)c1,inactive,inactive,inactive,inactive,inactive,inactive,inactive,inactive,inactive,inactive,inactive,,inactive,inactive,inactive,inactive,inactive,inactive,inactive,inactive
CN1CCC[C@@H]1c1cccnc1,inactive,inactive,inactive,inactive,inactive,inactive,inactive,inactive,inactive,inactive,inactive,,inactive,inactive,inactive,inactive,inactive,inactive,inactive,inactive
CC(C)(CO)[C@@H](O)C(=O)NCCCO,inactive,inactive,inactive,inactive,inactive,inactive,inactive,inactive,inactive,inactive,inactive,inactive,inactive,inactive,inactive,inactive,inactive,inactive,inactive,inactive
CN1C2CCC1CC(OC(=O)c1c[nH]c3ccccc13)C2 (stereo not drawn),10 µM (active),inactive,inactive,inactive,inactive,inactive,inactive,inactive,inactive,inactive,inactive,inactive,inactive,inactive,inactive,inactive,inactive,inactive,inactive,inactive
Nc1ccc(/C=C/c2ccc(N)cc2S(=O)(=O)O)c(S(=O)(=O)O)c1,inactive,inactive,inactive,inactive,inactive,inactive,inactive,inactive,inactive,inactive,inactive,,inactive,inactive,inactive,inactive,inactive,inactive,inactive,inactive
N[C@H](CO)C(=O)O,inactive,inactive,inactive,inactive,inactive,inactive,inactive,inactive,inactive,inactive,inactive,inactive,inactive,,inactive,inactive,inactive,inactive,inactive,inactive
Nc1cc(Cl)c(NC2=NCCN2)c(Cl)c1,inactive,inactive,inactive,inactive,inactive,inactive,inactive,inactive,inactive,inactive,inactive,,inactive,inactive,inactive,inactive,inactive,inactive,inactive,inactive
O=C(OCCOCCO)c1ccccc1Nc1cccc(C(F)(F)F)c1,inactive,inactive,inactive,inactive,inactive,inactive,inactive,inactive,inactive,inactive,inactive,,inactive,inactive,inactive,inactive,inactive,inactive,inactive,inactive
Cc1c(N(C)CS(=O)(=O)O)c(=O)n(-c2ccccc2)n1C,inactive,inactive,inactive,inactive,inactive,inactive,inactive,inactive,inactive,inactive,inactive,inactive,inactive,,inactive,inactive,inactive,inactive,inactive,inactive
CCCCCCCCCCCCCCCC[N+](C)(C)CC,3.55 µM (active),4.47 µM (active),5.01 µM (active),10 µM (active),6.31 µM (active),3.55 µM (active),3.98 µM (active),3.98 µM (active),4.78 µM (active),6.01 µM (active),6.75 µM (active),,4.78 µM (active),9.53 µM (active),5.62 µM (active),4.47 µM (active),5.01 µM (active),4.47 µM (active),5.01 µM (active),5.01 µM (active)
CCC(C(=O)OCCN(CC)CC)c1ccccc1 (stereo not drawn),inactive,inactive,inactive,inactive,inactive,inactive,inactive,inactive,inactive,inactive,inactive,inactive,inactive,inactive,inactive,inactive,inactive,inactive,inactive,inactive
C[C@@H]1C(=O)NC2=Nc3cccc(Cl)c3CN21,inactive,inactive,inactive,inactive,inactive,inactive,inactive,inactive,inactive,inactive,inactive,,inactive,inactive,inactive,inactive,inactive,inactive,inactive,inactive
C[C@H](O)C(=O)Nc1c(I)c(C(=O)NC(CO)CO)c(I)c(C(=O)NC(CO)CO)c1I,inactive,inactive,inactive,inactive,inactive,inactive,inactive,inactive,inactive,inactive,inactive,,inactive,inactive,inactive,inactive,inactive,inactive,inactive,inactive
CC[N+](CC)(CCNC(=O)C(=O)NCC[N+](CC)(CC)Cc1ccccc1Cl)Cc1ccccc1Cl,7.94 µM (active),2.82 µM (active),1 µM (active),2.24 µM (active),2.82 µM (active),10 µM (active),1.58 µM (active),4.47 µM (active),,2.39 µM (active),4.78 µM (active),1.35 µM (active),1.07 µM (active),3.79 µM (active),7.94 µM (active),3.16 µM (active),2.51 µM (active),3.55 µM (active),2.51 µM (active),4.47 µM (active)
O=C(O)CNC(=O)c1ccccc1,inactive,inactive,inactive,inactive,inactive,inactive,inactive,inactive,inactive,inactive,inactive,,inactive,inactive,inactive,inactive,inactive,inactive,inactive,inactive
CC(Cc1cccc(C(F)(F)F)c1)NCCOC(=O)c1ccccc1 (stereo not drawn),8.91 µM (active),inactive,inactive,inactive,inactive,inactive,inactive,inactive,inactive,,inactive,,inactive,inactive,inactive,,inactive,inactive,inactive,inactive
